Shown are actives, neighbours in structure and some others; about 2.5% of the full set was active somewhere.
L3MBTL1 inh-1 = L3MBTL1 (human) inhibition | Q9Y468 | AlphaScreen L3MBTL1–H3K9me1 peptide binding | Potency, µM (highest dose often 57.1 µM), usual class: inhibitors | 230,000 tested, 0.66% active | AID 485360; further: nearly all actives have a fitted effect of over 60% in size
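L3MBTL1 (50 nM) pre-complexed 30 min with biotinylated H3(1-15)K9me1 peptide (75 nM), then compounds added for 30 min at room temperature; AlphaScreen streptavidin donor/nickel chelate acceptor beads (10 ug/mL final) read after 30 min dark incubation.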
POLB inh = DNA polymerase beta (human) inhibition | P06746 | Pol beta primer extension/strand displacement, fluorescence kinetic | Potency, µM (series often up to 114 µM), hits mostly inhibitors | 340,000 tested, 1.3% active | AID 485314
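Preincubation: enzyme (10 nM) with compound, 15 min, RT. Reaction: substrate added to 50 nM final. Reads: 0 and 10 min. Analysis: normalized, Hill fit.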
Pol kappa inh-1 = blocks human DNA polymerase kappa activity. Q9UBT6. purified Pol kappa, fluorescent DNA synthesis assay, 10 min. Potency, µM (titrated, usually from 107 µM), actives largely listed as inhibitors. 400,000 tested, 0.53% active. AID 588579
Target sequence (Q9UBT6 whole entry, looked up): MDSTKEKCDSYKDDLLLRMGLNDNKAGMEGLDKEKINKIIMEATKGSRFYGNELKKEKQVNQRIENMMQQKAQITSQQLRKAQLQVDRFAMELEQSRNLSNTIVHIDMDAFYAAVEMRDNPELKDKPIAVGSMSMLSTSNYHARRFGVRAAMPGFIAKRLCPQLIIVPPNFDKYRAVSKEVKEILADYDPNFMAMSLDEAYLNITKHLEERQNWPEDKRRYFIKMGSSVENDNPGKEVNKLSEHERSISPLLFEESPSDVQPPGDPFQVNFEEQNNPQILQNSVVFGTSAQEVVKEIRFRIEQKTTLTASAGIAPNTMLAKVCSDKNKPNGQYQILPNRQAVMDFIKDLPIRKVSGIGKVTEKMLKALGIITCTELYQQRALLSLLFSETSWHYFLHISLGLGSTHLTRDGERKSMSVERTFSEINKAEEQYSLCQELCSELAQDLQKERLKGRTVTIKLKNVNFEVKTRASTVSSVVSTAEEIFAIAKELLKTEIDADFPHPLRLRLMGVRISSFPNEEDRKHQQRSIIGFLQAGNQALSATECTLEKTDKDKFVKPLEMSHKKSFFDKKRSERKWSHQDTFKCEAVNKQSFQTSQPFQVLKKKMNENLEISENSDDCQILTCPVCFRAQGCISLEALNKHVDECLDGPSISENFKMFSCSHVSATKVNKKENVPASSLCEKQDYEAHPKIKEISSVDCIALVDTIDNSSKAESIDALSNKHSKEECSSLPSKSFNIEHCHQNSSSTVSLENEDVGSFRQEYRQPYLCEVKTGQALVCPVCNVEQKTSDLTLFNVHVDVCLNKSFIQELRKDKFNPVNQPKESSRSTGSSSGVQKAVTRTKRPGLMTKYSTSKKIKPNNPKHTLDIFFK
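Kinetic fluorescence readout at 0 and 10 min followed reaction start with substrate at 50 nM final. Beforehand, enzyme (10 nM Pol kappa) stood 15 min with compound at room temperature; buffer-only wells were negative controls.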
APE1 inh = inhibitors of human APE1 endonuclease; Potency, µM (series often up to 65.8 µM), hits mostly inhibitors; P27695; recombinant APE1, TAMRA/BHQ-2 abasic DNA cleavage fluorescence; 350,000 tested, 0.35% active; further: nearly all actives have a fitted effect of over 55% in size
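Readout is kinetic fluorescence (ex 525, em 598 nm) from cleavage of 50 nM TAMRA/BHQ-2 THF abasic duplex by 0.75 nM APE1, compound added 15 min beforehand at RT.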
Pol iota inh = DNA polymerase iota (human) inhibition; Potency, µM (top dose mostly 115 µM), most hits filed as inhibitors; Pol iota fluorescent replication assay, 10 min; 390,000 tested, 1% active; AID 588590; Q9UNA4
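Pol iota at 10 nM preincubated 15 min with compounds at room temperature; reaction started with fluorescent substrate, 50 nM final. Fluorescence read kinetically at 0 and 10 min; buffer-only wells as negative control.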
Pol eta inh-1 = DNA polymerase eta (human) inhibition | Q9Y253 | recombinant Pol eta, fluorescent DNA replication assay | Potency, µM (titrated, usually from 114 µM), actives largely listed as inhibitors | 390,000 tested, 1.2% active
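Pol eta (10 nM) was preincubated with compounds for 15 min at room temperature, after which fluorescent replication substrate (50 nM final) was added to start the reaction. Fluorescence was read kinetically at 0 and 10 min.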
L3MBTL1 inh-2 = L3MBTL1 binding inhibition validated; shares compounds with L3MBTL1 inh-1; L3MBTL1 methyl-lysine binding inhibition, biochemical qHTS; Potency, µM, hits mostly inhibitors; 500 tested, 91% active; AID 540279; further: nearly all actives have a fitted effect of over 70% in size
L3MBTL1 ctr = counter-screen for L3MBTL1 inhibitors: AlphaScreen signal interference; AID 602224; 500 tested, under 10 active; shares compounds with L3MBTL1 inh-1; Potency, µM (titrated, usually from 57.1 µM), most hits filed as inhibitors; AlphaScreen counterscreen, signal inhibition
PGK validate = validation of Trypanosoma brucei phosphoglycerate kinase inhibitors; AID 686980; 500 tested, 79% active; TbPGK coupled GAPDH assay, Kinase-Glo luminescence; Potency, µM (titrated, usually from 57.5 µM), hits mostly inhibitors; shares compounds with Pol kappa inh-1; further: nearly all actives have a fitted effect of over 65% in size
POLI cherry-pick = Human Pol iota inhibitor confirmatory assay. shares compounds with Pol kappa inh-1. Pol iota primer extension, TAMRA/BHQ fluorescence. Potency, µM, hits mostly inhibitors. 1,500 tested, 77% active
Pol kappa inh-2 = Pol kappa (human) inhibition, cherry-pick confirmation; purified Pol-kappa, fluorescent strand-displacement substrate; Potency, µM, most hits filed as inhibitors; 920 tested, 76% active; shares compounds with Pol eta inh-1
Pol eta inh-2 = Pol eta (human) inhibition, cherry-pick confirmation; shares compounds with Pol eta inh-1; Pol eta primer extension, TAMRA/BHQ fluorescence, 10 min; Potency, µM, hits mostly inhibitors; 2,600 tested, 64% active
Hits are given with their value; 0 = inactive; ? = inconclusive; - = not tested or not shown. The call rests on the fitted dose curve; in most records, active means well fitted curve in the direction sought with a large enough effect; inconclusive means small, poorly fitted or top-dose-only effect, or another doubt; inactive means no such curve, though single readings can be large; an effect the other way counts as inactive or inconclusive.

SMILES	L3MBTL1 inh-1	POLB inh	Pol kappa inh-1	APE1 inh	Pol iota inh	Pol eta inh-1	L3MBTL1 inh-2	L3MBTL1 ctr	POLI cherry-pick	Pol eta inh-2	others
NC(=O)c1ccc(NC(=O)COC(=O)/C=C/c2ccc(Br)o2)cc1	14µM	-	35µM	0	22µM	2.8µM	6.7	0	42	67	PGK validate=8.2µM;Pol kappa inh-2=?
O=C1C=CC(=O)C2=C1C1c3ccccc3C2c2ccccc21	-	-	-	0	-	-	-	-	-	-
COCCNC(=O)C(c1ccc(C)cc1)N(C(=O)CCC(=O)Nc1ccccn1)C1CCCCC1 (stereo not drawn)	-	0	0	0	0	0	-	-	-	-
O=C(Nc1ccc2nc(-c3ccco3)c(-c3ccco3)nc2c1)N1CCN(c2ccccn2)CC1	3.2µM	1.6µM	28µM	0	3.2µM	3.2µM	3	0	-	?
CC(=O)Oc1ccc2c(=O)c(Oc3ccccc3)coc2c1OC(C)=O	14µM	10µM	14µM	2.2µM	13µM	6.3µM	9.5	0	-	?
Oc1ccc(C2=Nn3c(nnc3-c3ccco3)SC2)cc1O	25µM	4µM	20µM	0	2.2µM	3.2µM	9.5	0	27	19	PGK validate=5.8µM
CC(C)CC(=O)Nc1ccc(C(=O)NNC(=O)C(c2ccccc2)c2ccccc2)cc1	-	0	0	0	0	0	-	-	-	-
O=C(O)c1ccc(S(=O)(=O)c2ccccc2C(=O)O)c([N+](=O)[O-])c1	-	?	0	0	0	0	-	-	-	-
Cn1cnnc1SCC(=O)Nc1ncc([N+](=O)[O-])s1	28µM	-	71µM	8.4µM	7.9µM	2.8µM	1.7	0	19	15	Pol kappa inh-2=3.4
Cc1cccc(/C=C(\C(=O)O)c2ccc(S(=O)(=O)N3CCCC3)s2)c1	28µM	-	?	12µM	?	13µM	5.3	0	-	?	Pol kappa inh-2=34
O=C(O)CCCN1C(=O)/C(=C\c2ccc(-c3nc4ccccc4s3)o2)SC1=S	3.5µM	16µM	?	?	?	16µM	4.2	?	-	34	PGK validate=?
CCOC(=O)C1CCN(C(=O)CSc2n[nH]c(-c3ccc(F)cc3)n2)CC1	-	0	0	-	?	0	-	-	-	-
O=C(Nc1ccccc1)c1cn(-c2ccccc2)nc1-c1ccccc1	-	0	0	-	0	0	-	-	-	-
O=S(=O)(O)c1nc2ccccc2n1CCOc1ccccc1	0	0	0	0	0	0	-	-	-	-
CCOC(=O)C1CCN(C(=O)COC(=O)c2cc([N+](=O)[O-])ccc2N2CCOCC2)CC1	0	-	0	0	0	0	-	-	-	-
CC1CCCN(C2=C(NS(=O)(=O)c3ccc(Br)cc3)C(=O)c3ccccc3C2=O)C1 (stereo not drawn)	-	0	0	0	0	0	-	-	-	-
CCCCn1c(N)c(N(C(=O)CSc2nncn2-c2ccccc2)C2CCCC2)c(=O)[nH]c1=O	-	-	0	-	0	0	-	-	-	-
N#C/C(=C\c1ccc(C(=O)O)cc1)c1nc2sc3c(c2c(=O)[nH]1)CCCC3	22µM	50µM	?	?	?	20µM	11	0	-	30
O=C1CCCC2=C1C(c1ccc(O)c(O)c1)c1c(ccc3ncccc13)N2 (stereo not drawn)	2µM	6.3µM	?	10µM	?	25µM	21	0	67	?
O=C(c1cnn2c1NC(=C1CC1)C=C2C(F)F)N(C1CCCCC1)C1CCCCC1	-	-	-	0	-	-	-	-	-	-
Cc1ccc(CN(C)C(=O)c2ccccc2NC(=O)c2ccccc2)o1	0	-	0	0	0	0	-	-	-	-
O=C1NN(c2ccccc2)C(=O)/C1=C/c1ccc(-c2ccc(C(=O)O)cc2)o1	13µM	?	18µM	0	3.5µM	7.1µM	3	?	24	27
Cc1nc(N2CCCC2)ncc1C(=O)NCc1ccc(Cl)cc1	-	0	0	-	0	-	-	-	-	-
Cc1ccc(N=C2NC(=O)S/C2=C\c2ccco2)cc1	25µM	7.9µM	0	0	?	0	12	0	67	-
COCCCn1c(SCC(=O)OC2CCCCC2)nnc1-c1ccco1	0	0	0	0	0	0	-	-	-	-
SMILES	L3MBTL1 inh-1	POLB inh	Pol kappa inh-1	APE1 inh	Pol iota inh	Pol eta inh-1	L3MBTL1 inh-2	L3MBTL1 ctr	POLI cherry-pick	Pol eta inh-2	others
O=C(/C=C/c1ccco1)Nc1scc(-c2ccccc2)c1C(=O)O	25µM	0	79µM	?	28µM	20µM	2.7	0	38	27
COc1ccc(-n2cccc2/C=C2\C(=N)N3N=C(c4ccco4)SC3=NC2=O)cc1	16µM	5.6µM	22µM	10µM	?	8.9µM	2.7	?	-	-	PGK validate=3.7µM
O=C(Nc1cc2c(oc1=O)CCCC2=O)c1ccc(Cl)cc1	16µM	3.5µM	18µM	?	0	11µM	3.8	0	15	8.5
CCc1ccc2[nH]c(=O)c(CN(Cc3ccccc3)Cc3nnnn3Cc3ccco3)cc2c1	0	0	0	?	?	0	-	-	-	-
COc1ccc2nc(-n3c(O)c(C4=c5ccccc5=NC4=O)[nH]c3=S)sc2c1	3.2µM	8.9µM	?	0	?	8.9µM	3.4	?	27	27	Pol kappa inh-2=17
O=C(O)CCc1ccc(-c2cccs2)n1CCC(=O)O	4µM	22µM	?	14µM	?	10µM	17	0	-	?
COc1cc(/C=C2\SC(=Nc3ccc(Cl)c(C(=O)O)c3)NC2=O)c(Br)c(Br)c1O	32µM	8.9µM	40µM	?	22µM	18µM	3	?	67	?	Pol kappa inh-2=8.4
COc1cc2c(NC3CCN(C)CC3)nc(N3CCCN(C)CC3)nc2cc1OCCCN1CCCCC1	-	-	0	-	?	-	-	-	-	-
Cc1ccc(/C=C/C(=O)NCc2ccccn2)o1	32µM	18µM	45µM	?	16µM	3.2µM	7.5	0	19	27	Pol kappa inh-2=15
Nc1ncnc2c1nc(Cl)n2[C@@H]1O[C@H](CO)[C@@H](O)[C@@H]1O	-	-	0	-	0	-	-	-	-	-
CC[N+](C)(C(=O)O)/C(=C\c1ccccc1)c1ccnc2ccccc12 (stereo not drawn)	-	-	0	-	0	-	-	-	-	-
CCc1nc2sc3ccccc3c(=O)c2c(=O)n1Cc1ccco1	32µM	20µM	50µM	?	16µM	32µM	17	0	?	-
